# The full ranking holds about 110,000 compounds; the median of “z-score” is about -0.1, and the highest 2% start at about 2. The sample holds the highest values, similar compounds and a random draw of the others, so the mix is not that of the screen. Active and inactive are the calls of the source.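 The calls were made as follows: active = z-score in the third read window above 3 or below -3; inactive = the rest.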
# Target: Metabotropic glutamate receptor 8 (Rattus norvegicus) (UniProt P70579)
# Assay: rat mGluR8 modulators via GIRK flux, primary screen, cell-based, thallium flux, HTS (AID 488969)
# Conditions: HEK293 rat mGluR8, GIRK (G protein-gated inwardly rectifying potassium channel) thallium flux, FluoZin2; at 10 µM; stronger effect = higher value; submaximal glutamate (EC20) added with thallium
# Sequence of Metabotropic glutamate receptor 8 (Rattus norvegicus) (P70579 whole entry, looked up): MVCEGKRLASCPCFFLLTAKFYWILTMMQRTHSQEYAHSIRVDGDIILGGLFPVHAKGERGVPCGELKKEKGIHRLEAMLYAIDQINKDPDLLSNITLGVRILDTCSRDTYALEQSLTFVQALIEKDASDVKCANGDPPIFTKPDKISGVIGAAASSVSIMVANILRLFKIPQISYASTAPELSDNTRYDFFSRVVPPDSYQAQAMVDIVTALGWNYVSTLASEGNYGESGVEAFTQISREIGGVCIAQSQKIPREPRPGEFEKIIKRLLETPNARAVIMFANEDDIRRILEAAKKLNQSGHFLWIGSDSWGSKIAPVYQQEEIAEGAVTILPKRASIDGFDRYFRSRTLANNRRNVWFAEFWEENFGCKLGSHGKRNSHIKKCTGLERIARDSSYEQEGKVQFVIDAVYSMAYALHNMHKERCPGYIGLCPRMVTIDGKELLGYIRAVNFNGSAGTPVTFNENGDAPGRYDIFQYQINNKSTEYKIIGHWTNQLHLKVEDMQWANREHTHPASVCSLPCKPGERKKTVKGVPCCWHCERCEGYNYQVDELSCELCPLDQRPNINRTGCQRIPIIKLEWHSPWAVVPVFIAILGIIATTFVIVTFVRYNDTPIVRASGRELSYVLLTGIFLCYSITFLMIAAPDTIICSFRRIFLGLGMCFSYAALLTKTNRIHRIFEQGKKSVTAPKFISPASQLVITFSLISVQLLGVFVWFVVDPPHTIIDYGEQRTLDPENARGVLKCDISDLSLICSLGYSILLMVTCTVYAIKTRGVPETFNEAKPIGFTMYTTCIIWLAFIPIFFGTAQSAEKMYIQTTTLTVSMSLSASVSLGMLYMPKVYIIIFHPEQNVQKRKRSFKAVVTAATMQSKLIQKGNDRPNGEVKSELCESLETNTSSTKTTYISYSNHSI
row,Compound,z-score
1,COc1ccccc1/C=C/C=N\N1CCN(Cc2ccccc2Cl)CC1,5.52 (active)
2,CON(c1nc(N(C)C)nc(N(C)C)n1)S(=O)(=O)c1ccccc1Cl,-0.678
3,C1=CN2CCC1C(c1ccccc1)C2 (stereo not given),2.05
4,FC(F)Sc1ccc(NC(=S)NC2CCC(NC(=S)Nc3ccc(SC(F)F)cc3)CC2)cc1 (stereo not given),-0.2
5,COc1cc(/C=N/O)cc(Br)c1OCC(=O)NCc1ccccc1,0.215
6,CC1(C)N=C(N)N=C(N)N1c1ccc(F)cc1F,-0.421
7,CCCC(=O)OCC(=O)Nc1ccccc1Sc1ccccc1,-0.604
8,Cc1ccsc1/C=N/NC(=O)c1sccc1C,5.91 (active)
9,CCCCn1c(/N=C/c2ccc3c(c2)OCO3)nc2ccccc21,-0.738
10,CCCn1c(Nc2ccccc2)nc2ccccc21,-0.0673
11,Cc1ccc(NC(=S)c2nc3ccccc3[nH]2)cc1,-1.02
12,Cc1occc1-c1nnc(SCC(=O)N(C)CCC#N)n1N,0.286
13,O=C(NC(=S)Nc1cccc(Cl)c1N1CCCCC1)c1ccco1,5.38 (active)
14,Cc1ccnc(NC(=S)NC(=O)c2cccs2)c1,7.29 (active)
15,COc1cccc(N2CC(C(=O)Nc3nnc(SCc4cccnc4)s3)CC2=O)c1 (stereo not given),0.711
16,CCN(C(=O)CN1CCN(c2ccccc2O)CC1)c1c(N)n(Cc2ccccc2)c(=O)[nH]c1=O,14.3 (active)
17,Fc1cc(Br)ccc1NC(=S)NCCc1ccccc1,7.09 (active)
18,CC(/C=N/NC(=O)c1cc(-c2ccc(Cl)cc2)nc2ccccc12)=C\c1ccco1,0.0726
19,CC(OC(=O)c1nsc(Cl)c1Cl)C(=O)NC(C)(C)C (stereo not given),0.181
20,CCCOc1ccc(CSc2nc3ccccc3[nH]2)cc1,1.22
21,O=P(c1ccccc1)(c1ccccc1)N(c1ccccc1)c1ccccc1,-0.752
22,C#CC1(O)CC(C)N(C)C(C)C1 (stereo not given),-0.0403
23,COc1ccccc1S(=O)Cc1ccc(C(=O)NCc2ccccc2Cl)o1 (stereo not given),-0.228
24,CC1Cc2ccccc2N1CC(=O)c1c(N)n(Cc2ccccc2)c(=O)n(C)c1=O (stereo not given),-0.314

row,Compound,z-score
1,O=C(Nc1ccc2nc(-c3ccc(Br)o3)[nH]c2c1)c1cccs1,-0.969
2,CCSc1nc2[nH]ncc2c(=O)[nH]1,-0.145
3,O=C(NC(=S)N1CCN(Cc2ccc3c(c2)OCO3)CC1)c1ccc(Cl)cc1,15.2 (active)
4,Cc1ccc(OCC(=O)Nc2cc(S(=O)(=O)N3CCCCC3)ccc2C)c([N+](=O)[O-])n1,-0.377
5,Cc1ccc(-c2nc3ncccn3c2NC(=O)C2CC2)cc1,0.268
6,CN(c1ccccc1C(=O)Nc1cccc(Cl)c1Cl)S(C)(=O)=O,0.0249
7,O=C1c2ccccc2C(=O)N1CNc1ccccc1,0.141
8,CC1CCCCC12NC(=O)N(CC(=O)Nc1sc3c(c1C(N)=O)CCC3)C2=O (stereo not given),0.0207
9,Cc1sc2nc(C3CC3)nc(SCC(=O)N3CC(=O)Nc4ccccc43)c2c1C,3.69 (active)
10,Cc1ccc(S(=O)(=O)N2CCCCC2)cc1NC(=O)COC(=O)C1CC2C=CC1C2 (stereo not given),2.38
11,CC(C)(C)c1ccc(OCc2ccc(C(=O)N/N=C/c3ccc([N+](=O)[O-])cc3)o2)cc1,-0.4
12,Oc1ccccc1N1CCN(c2ncccn2)CC1,0.0492
13,CN(C)CCNc1oc(COc2ccc(Cl)cc2)nc1C#N,1.5
14,COc1ccccc1NC(=O)COc1ccccc1,0.137
15,O=C(CN(Cc1ccccc1)C(=O)CSc1nnc(COc2ccccc2)o1)NC1CCCC1,0.0593
16,COc1ccc(C(C[N+](=O)[O-])c2c(C)[nH]c3ccccc23)cc1OC (stereo not given),-2.31
17,O=C(O/N=C\c1ccc(N2CCCCC2)c([N+](=O)[O-])c1)c1cccc(Cl)c1,-0.494
18,Cn1ncc(Br)c1C(=O)OCC(=O)Nc1nc(-c2ccccc2)cs1,-0.654
19,Cc1ccc(S(=O)(=O)N2CCC(C(=O)N3CCC[C@H]3C(=O)NCc3ccccc3)CC2)cc1,-0.265
20,Cc1ccc(CNC(=O)C(=O)NCCCn2ccnc2)cc1,-0.281
21,O=C(c1ccco1)N1CCN(c2ccc(Cl)c(Cl)c2)CC1,-0.938
22,O=C(Nc1cc(C(F)(F)F)ccc1F)C1CCC1,0.411
23,CCOC(=O)C(C)Sc1nc(C2CC2)cc(C(F)(F)F)c1C#N (stereo not given),1.1
24,CCOc1ccccc1C(=O)NC(CO)C(=O)O (stereo not given),-0.109

row,Compound,z-score
1,Cc1nn(Cc2c(F)c(F)c(F)c(F)c2F)c(C)c1NC(=O)c1ccc(COc2ccccc2Cl)o1,-0.506
2,CCn1cc(C(=O)N2CCN(Cc3ccc4c(c3)OCO4)CC2)c(=O)c2ccc(C)nc21,-0.451
3,CC1CCc2nn(CC(=O)NCCN3CCCCC3C)cc2C1 (stereo not given),0.216
4,CCOCCn1c(CN(Cc2ccccc2)Cc2ccccc2)nc2c1c(=O)n(C)c(=O)n2C,0.389
5,Cc1cccc(N2C(=O)CS/C2=N\NC(=O)c2ccc(Br)cc2)c1C,1.16
6,O=C(CCSCc1ccc(Cl)cc1)NCCc1ccccc1,-0.0466
7,OC(COc1ccccc1)Cn1c2ccccc2c2ccccc21 (stereo not given),-0.0732
8,Cc1ccc(C)c(Nc2nc3nonc3nc2N2CCOCC2)c1,0.382
9,O=C(CCS(=O)(=O)c1ccccc1)Nc1nc2c(s1)COc1ccccc1-2,-0.504
10,CCCC(=O)O[C@@H]1C[C@@H](C)N(C(=O)c2ccccc2)c2ccc(C)cc21,-0.411
11,COc1ccccc1C(=O)NNC(=O)c1ccc(F)cc1,0.0416
12,C/C(=N\NC(=S)NCCc1ccccc1)c1ccc(Cl)cc1,1.16
13,O=C(c1ccc(-c2ccccc2)cc1)N1CCN(c2ncccn2)CC1,3.97 (active)
14,Cc1cccc(C)c1NC(=O)C(NC(=O)c1ccccn1)c1ccc([N+](=O)[O-])cc1 (stereo not given),2.97
15,CCCCCCCCCOC(=O)C[n+]1csc(CCO)c1C,0.0302
16,Cn1c(C(=O)NCCCN2CCN(c3ccccc3F)CC2)cc2c(=O)n(C)c3ccccc3c21,2.46
17,S=c1[nH]nc(COc2ccc(Cl)cc2)n1C1CCCCC1,1.31
18,O=c1c2c(nc3c(-c4cccc(Br)c4)c[nH]n13)CCCC2,6.35 (active)
19,Cc1ccc(-c2cc(C(=O)NCc3cnn(C)c3C)c3cc(Br)ccc3n2)cc1,-0.453
20,COc1ccc(-n2nnc3c(SCC(=O)Nc4ccc5c(c4)OCCO5)ncnc32)cc1,0.658
21,CCN1CCN(c2ncnc3c2cnn3-c2ccccc2)CC1,0.0325
22,O=c1c2[nH]c3ccccc3c2ncn1C1CCCCC1,0.256
